# Test results reported in PubChem BioAssay (NCATS).
# Inconclusive results are not listed. Entries that show only a call come without a potency. Activity calls are given as the source filed them. Unless noted, the call rests on the fitted dose curve; in most records, active means well fitted curve in the direction sought with a large enough effect; inconclusive means small, poorly fitted or top-dose-only effect, or another doubt; inactive means no such curve, though single readings can be large; an effect the other way counts as inactive or inconclusive.
# How the values were obtained:
# [1] = qHTS profiling of the MIPE4 collection as inhibitors of Plasmodium falciparum (3D7) proliferation (AID 743344; call rule not given here); conditions: P. falciparum 3D7 in erythrocytes, SYBR Green DNA fluorescence, 72 h; at 28.5 µM
# How it was run: (§1)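 Erythrocytes infected with P. falciparum (0.3% parasitemia, 2.5% hematocrit) incubated with compounds 72 h at 37 C, 5% CO2. Lysis with saponin/Triton buffer containing SYBR Green I, overnight at room temperature in the dark; DNA fluorescence (485/535 nm) normalised to 0.29 uM artemisinin and DMSO.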
# [2] = qHTS profiling of the MIPE4 collection as inhibitors of Plasmodium falciparum (DD2) proliferation (AID 743345; call rule not given here); conditions: P. falciparum Dd2 in erythrocytes, SYBR Green DNA, 72 h; at 28.5 µM
# How it was run: as §1
# [3] = qHTS profiling of the MIPE4 collection as inhibitors of Plasmodium falciparum (DD2) proliferation (Rep 2) (AID 743346; call rule not given here); conditions: P. falciparum Dd2 in erythrocytes, SYBR Green DNA, 72 h; at 28.5 µM
# How it was run: as §1
# [4] = qHTS profiling of the MIPE4 collection as inhibitors of Plasmodium falciparum (HB3) proliferation (AID 743347; call rule not given here); conditions: P. falciparum HB3 in erythrocytes, SYBR Green DNA, 72 h; at 28.5 µM
# How it was run: as §1
# [5] = tested on: Zika virus NS2B-NS3 protease (unlinked complex); experiment: Confirmatory screen GU AMC qHTS for Zika virus inhibitors (AID 1347153); further: nearly all actives have a fitted effect of over 70% in size
# How it was run: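 Fluorescence change (ex 340/em 450 nm) over 15 min, ~20% substrate conversion, normalized to no-inhibitor and no-enzyme controls, then Hill-fitted. Unlinked protease at 25 nM; AMC peptide 10 µM.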
# [6] = tested on: Zika virus NS2B-NS3 protease (linked); experiment: 384 well plate NINDS AMC confirmatory qHTS for Zika virus inhibitors (AID 1347163);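 further: fluorescence of AMC released from Ac-VKTGKR-AMC peptide cleaved by the protease; top concentration of the series differs between compounds; nearly all actives have a fitted effect of over 50% in size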
# How it was run: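 Linked NS2B-NS3 protease (final 5 nM, 30 nM or 60 nM) was preincubated with compounds (final up to 1 mM) for ~15 minutes. Ac-VKTGKR-AMC substrate (final 30 microM) then reacted for 25 minutes at room temperature in the dark. Fluorescence (ex 355/em 460 nm) was normalized to no-enzyme and no-inhibitor controls.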
# [7] = tested on: Zika virus NS2B-NS3 protease (linked construct); experiment: 384 well plate NINDS Rhodamine confirmatory qHTS for Zika virus inhibitors (AID 1347164);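 further: fluorescence from protease cleavage of Ac-LKRR-rhodamine 110 substrate; potency means the concentration at half of the fitted maximal effect; nearly all actives have a fitted effect of over 65% in size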
# How it was run: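 Fluorescence at 485/538 nm was measured 25 minutes after adding 10 microM Ac-LKRR-Rd substrate, in the dark at room temperature. The protease (5, 30 or 60 nM final) had been preincubated ~15 minutes with compound; aprotinin as control.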
# [8] = Vero cells viability qHTS for Zika virus inhibitors (AID 1347167)
# How it was run: (§2)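 Compounds were tested in concentration series on cells grown in DMEM containing 4% FBS. After 24 to 48 hours, cellular ATP was measured by luminescence with CellTiter Glo.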
# [9] = HepG2 cells viability qHTS for Zika virus inhibitors (AID 1347168)
# How it was run: as §2
# [10] = Tertiary RLuc qRT-PCR qHTS assay for Zika virus inhibitors (AID 1347169); further: top concentration of the series differs between compounds; nearly all actives have a fitted effect of over 55% in size
# How it was run: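 Orthogonal cell-based readout: luminescence measured 1-1.5 hrs after adding live-cell Renilla substrate to Vero cells that had been infected with ZIKV-RLuc (MOI 1-2) post-compound, incubated 48-72 hrs at 37 degrees C.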
# [11] = tested on: Zika virus NS2B-NS3 protease; experiment: Primary screen GU AMC qHTS for Zika virus inhibitors (AID 1347154); further: nearly all actives have a fitted effect of over 70% in size
# How it was run: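 Fluorogenic AMC-substrate cleavage by noncovalent NS2B-NS3 protease complex (25 nM, pH 8.0 Tris buffer with Tween 20) followed for 15 minutes at room temperature (~20% conversion). Percent inhibition from ex340/em450 signal change, fitted by 4-parameter Hill equation.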
# [12] = target: Estrogen receptor (Homo sapiens) (UniProt P03372); experiment: qHTS assay for small molecule antagonists of estrogen receptor alpha signaling (AID 588513; active means well fitted curve in the direction sought with a large enough effect in the signal ratio, with a control signal flat, not every such curve was filed as active; the % refers to the signal ratio; further: potency means the concentration at half of the fitted maximal effect)
# Sequence of Estrogen receptor (Homo sapiens) (P03372 whole entry, looked up): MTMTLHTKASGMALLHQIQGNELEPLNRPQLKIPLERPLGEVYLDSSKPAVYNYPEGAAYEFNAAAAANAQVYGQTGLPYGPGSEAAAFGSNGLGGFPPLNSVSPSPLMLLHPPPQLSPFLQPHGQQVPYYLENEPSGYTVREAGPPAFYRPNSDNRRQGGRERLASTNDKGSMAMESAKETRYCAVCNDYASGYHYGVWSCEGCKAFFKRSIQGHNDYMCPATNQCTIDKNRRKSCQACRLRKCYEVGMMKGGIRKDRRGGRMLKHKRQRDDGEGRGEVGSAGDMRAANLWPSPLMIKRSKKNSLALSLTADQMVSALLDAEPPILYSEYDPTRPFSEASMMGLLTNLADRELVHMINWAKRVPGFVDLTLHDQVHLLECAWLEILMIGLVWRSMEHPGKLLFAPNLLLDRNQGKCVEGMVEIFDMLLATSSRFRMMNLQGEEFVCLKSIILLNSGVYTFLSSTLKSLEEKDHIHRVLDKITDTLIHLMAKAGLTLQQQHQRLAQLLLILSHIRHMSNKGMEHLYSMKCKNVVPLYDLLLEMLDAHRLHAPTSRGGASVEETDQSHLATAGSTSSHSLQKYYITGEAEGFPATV
# How it was run: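 Antagonist mode: inhibition of 0.5 nM 17-beta-estradiol-driven beta-lactamase reporter in HEK 293 ER-alpha-UAS-bla cells, 18 h at 37C, CCF4 readout after 2 h at RT. Normalised to estradiol and DMSO; titration fitted to Hill.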
# [13] = target: Estrogen receptor (Homo sapiens) (UniProt P03372); experiment: qHTS assay for small molecule agonists of estrogen receptor alpha signaling (AID 588514; calls by dose curve; further: nearly all actives have a fitted effect of over 70% in size)
# How it was run: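 Cells were plated at 5000/well, incubated 4 hrs at 37 C, dosed with compound titration series, incubated 18 hrs at 37 C, loaded with CCF4 dye for 2 hrs at RT, then fluorescence was read.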
# [14] = target: Androgen receptor (Homo sapiens) (UniProt P10275); experiment: qHTS assay for small molecule agonists of androgen receptor signaling (AID 588515; active means well fitted curve in the direction sought with a large enough effect in the signal ratio, with a control signal flat; the % refers to the signal ratio); conditions: AR-UAS-bla HEK293, beta-lactamase ratio, agonist 16 h; stronger effect = higher value
# Sequence of Androgen receptor (Homo sapiens) (P10275 whole entry, looked up): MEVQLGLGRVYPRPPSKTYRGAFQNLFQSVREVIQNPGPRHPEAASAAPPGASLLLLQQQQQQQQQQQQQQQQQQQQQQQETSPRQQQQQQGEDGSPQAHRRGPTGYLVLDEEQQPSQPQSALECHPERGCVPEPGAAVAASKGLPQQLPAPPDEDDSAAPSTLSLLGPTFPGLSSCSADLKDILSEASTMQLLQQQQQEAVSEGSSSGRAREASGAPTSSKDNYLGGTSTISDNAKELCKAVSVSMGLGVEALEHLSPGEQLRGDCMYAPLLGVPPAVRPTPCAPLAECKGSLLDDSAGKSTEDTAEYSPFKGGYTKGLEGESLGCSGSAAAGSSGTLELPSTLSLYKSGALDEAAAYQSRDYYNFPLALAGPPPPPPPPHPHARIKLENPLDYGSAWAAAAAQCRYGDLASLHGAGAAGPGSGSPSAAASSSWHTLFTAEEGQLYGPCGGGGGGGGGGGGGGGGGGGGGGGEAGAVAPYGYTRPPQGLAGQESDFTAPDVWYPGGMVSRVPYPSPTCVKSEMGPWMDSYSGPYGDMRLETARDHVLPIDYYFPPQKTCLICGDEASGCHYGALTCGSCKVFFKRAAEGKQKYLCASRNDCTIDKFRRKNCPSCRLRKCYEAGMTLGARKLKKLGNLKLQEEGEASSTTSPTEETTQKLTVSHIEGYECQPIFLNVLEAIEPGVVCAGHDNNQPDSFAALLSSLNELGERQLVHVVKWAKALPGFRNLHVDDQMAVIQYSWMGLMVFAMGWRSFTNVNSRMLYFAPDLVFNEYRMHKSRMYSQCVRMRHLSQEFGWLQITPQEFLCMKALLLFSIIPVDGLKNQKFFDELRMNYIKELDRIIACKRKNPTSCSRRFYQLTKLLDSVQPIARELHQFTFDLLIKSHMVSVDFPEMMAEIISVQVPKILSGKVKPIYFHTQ
# How it was run: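 EC50 and efficacy came from Hill fits of titrations (up to 92 uM) normalized to 30 nM R1881 as 100% and DMSO as 0%. Compound exposure was 16 h at 37 C on AR-UAS-bla HEK293 cells, with a 405/460/530 nm CCF4 fluorescence read.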
# [15] = target: Glucocorticoid receptor (Homo sapiens) (UniProt P04150); experiment: qHTS assay for small molecule agonists of glucocorticoid receptor signaling (AID 588532; active means well fitted curve in the direction sought with a large enough effect in the signal ratio, with a control signal flat; the % refers to the signal ratio); conditions: HeLa MMTV-bla, beta-lactamase ratio, agonist, 18 h; stronger effect = higher value; percent of dexamethasone control, DMSO zero
# Sequence of Glucocorticoid receptor (Homo sapiens) (P04150 whole entry, looked up): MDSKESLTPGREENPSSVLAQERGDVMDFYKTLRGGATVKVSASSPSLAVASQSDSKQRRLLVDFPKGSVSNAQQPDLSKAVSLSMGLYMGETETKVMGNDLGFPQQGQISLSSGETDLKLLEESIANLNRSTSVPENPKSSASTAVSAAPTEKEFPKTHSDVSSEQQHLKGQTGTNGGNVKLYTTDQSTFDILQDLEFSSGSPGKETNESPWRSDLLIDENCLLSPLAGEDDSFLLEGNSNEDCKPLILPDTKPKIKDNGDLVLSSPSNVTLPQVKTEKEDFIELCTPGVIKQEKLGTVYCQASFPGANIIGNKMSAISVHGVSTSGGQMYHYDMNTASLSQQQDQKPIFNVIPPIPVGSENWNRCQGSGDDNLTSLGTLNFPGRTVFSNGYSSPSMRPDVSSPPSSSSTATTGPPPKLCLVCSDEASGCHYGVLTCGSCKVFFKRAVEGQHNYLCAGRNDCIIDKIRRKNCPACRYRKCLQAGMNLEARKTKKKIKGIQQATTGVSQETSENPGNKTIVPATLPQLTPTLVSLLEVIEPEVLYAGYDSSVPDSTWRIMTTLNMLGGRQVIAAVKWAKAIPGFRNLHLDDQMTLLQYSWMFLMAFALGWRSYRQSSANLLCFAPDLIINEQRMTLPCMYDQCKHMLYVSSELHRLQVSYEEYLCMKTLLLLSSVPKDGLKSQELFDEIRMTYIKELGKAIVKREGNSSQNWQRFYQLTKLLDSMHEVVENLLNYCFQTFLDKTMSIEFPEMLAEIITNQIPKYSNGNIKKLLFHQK
# How it was run: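 Quantitative HTS using CellSensor MMTV-bla HeLa cells in charcoal/dextran-treated serum; compounds tested up to 92 uM. After 18 h at 37 C, CCF4 dye reported reporter induction.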
# [16] = target: Glucocorticoid receptor (Homo sapiens) (UniProt P04150); experiment: qHTS assay for small molecule antagonists of glucocorticoid receptor signaling (AID 588533; active means well fitted inhibition curve with a large enough effect in the signal ratio, with a control signal flat, not every such curve was filed as active; the % refers to the signal ratio;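 further: cells stimulated with 2 nM dexamethasone as agonist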)
# How it was run: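 Antagonist-mode qHTS: compound titrations added to GRE-bla HeLa cells, then dexamethasone 2 nM final; 18 h, 37 C. CCF4 FRET fluorescence normalized to dexamethasone and DMSO; IC50 from Hill fit.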
# [17] = target: Peroxisome proliferator-activated receptor gamma (Homo sapiens) (UniProt P37231); experiment: qHTS assay for small molecule agonists of peroxisome proliferator-activated receptor gamma signaling (AID 588536; active means well fitted curve in the direction sought with a large enough effect in the signal ratio, with a control signal flat, not every such curve was filed as active; the % refers to the signal ratio)
# Sequence of Peroxisome proliferator-activated receptor gamma (Homo sapiens) (P37231 whole entry, looked up): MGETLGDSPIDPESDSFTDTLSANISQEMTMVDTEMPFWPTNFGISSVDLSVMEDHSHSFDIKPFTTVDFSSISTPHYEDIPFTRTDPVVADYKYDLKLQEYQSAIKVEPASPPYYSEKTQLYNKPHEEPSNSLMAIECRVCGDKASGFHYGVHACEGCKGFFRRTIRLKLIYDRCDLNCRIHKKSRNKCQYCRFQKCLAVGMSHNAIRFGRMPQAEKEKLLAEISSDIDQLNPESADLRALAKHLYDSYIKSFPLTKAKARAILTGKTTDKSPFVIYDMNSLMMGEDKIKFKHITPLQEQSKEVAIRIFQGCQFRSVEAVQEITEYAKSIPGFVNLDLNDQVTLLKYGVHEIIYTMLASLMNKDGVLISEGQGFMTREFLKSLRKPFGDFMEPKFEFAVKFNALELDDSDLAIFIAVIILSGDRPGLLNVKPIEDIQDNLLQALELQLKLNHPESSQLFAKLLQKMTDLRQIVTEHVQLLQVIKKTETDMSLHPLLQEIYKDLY
# How it was run: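 Test agents, titrated, stimulated HEK293 UAS-bla cells overnight (16 h, 37 C). Substrate CCF4 was then added for two hours at room temperature before fluorescence reading.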
# [18] = target: Vitamin D3 receptor (Homo sapiens) (UniProt P11473); experiment: qHTS assay for small molecule agonists of vitamin D receptor signaling (AID 588543; calls by dose curve)
# Sequence of Vitamin D3 receptor (Homo sapiens) (P11473 whole entry, looked up): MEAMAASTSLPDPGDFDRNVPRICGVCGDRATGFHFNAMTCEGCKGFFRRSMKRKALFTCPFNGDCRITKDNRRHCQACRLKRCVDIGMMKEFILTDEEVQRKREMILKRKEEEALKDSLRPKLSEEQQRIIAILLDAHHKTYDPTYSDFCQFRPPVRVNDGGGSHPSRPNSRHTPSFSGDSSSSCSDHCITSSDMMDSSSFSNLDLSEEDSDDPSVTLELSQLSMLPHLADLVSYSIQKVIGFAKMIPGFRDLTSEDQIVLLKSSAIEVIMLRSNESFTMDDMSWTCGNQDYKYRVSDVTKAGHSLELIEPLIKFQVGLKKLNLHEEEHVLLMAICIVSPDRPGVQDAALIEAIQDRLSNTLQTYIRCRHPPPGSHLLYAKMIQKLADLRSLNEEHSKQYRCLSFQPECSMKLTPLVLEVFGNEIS
# How it was run: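 Agonist-mode beta-lactamase reporter: HEK293T VDR-UAS-bla cells in charcoal-stripped 2% FBS, compound series 16 h 37 C, CCF4 2 h RT. EC50 from Hill fit, scaled against DMSO and 50 nM calcitriol control.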
# [19] = qHTS assay for small molecule agonists of the antioxidant response element (ARE) signaling pathway (AID 651741; active means well fitted activation curve with a large enough effect in the signal ratio; the % refers to the signal ratio; further: potency means the concentration at half of the fitted maximal effect)
# How it was run: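 Quantitative HTS in HepG2 cells stably expressing an ARE-beta-lactamase reporter; 16 h compound exposure at 37 C, followed by 2 h room-temperature incubation with LiveBLAzer B/G FRET substrate and fluorescence measurement.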
# [20] = qHTS assay for environmental chemicals that activate the Aryl hydrocarbon Receptor (AhR) signaling pathway (AID 651777); conditions: 1A2-DRE human hepatoma cells, luciferase, 24 h; stronger effect = higher value; further: nearly all actives have a fitted effect of over 15% in size
# How it was run: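 Human hepatoma 1A2-DRE cells, stably carrying a dioxin response element and CYP1A2 promoter driving luciferase, were exposed to compounds for 24 hr at 37 C and 5% CO2. Luciferase signal was then read after 30 min One-Glo at room temperature.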
# [21] = qHTS assay for cell viability of HEK293 cells (AID 743288); conditions: ATP luminescence (CellTiter-Glo), 18 h; max response: stronger effect = lower value; further: potency means the concentration at half of the fitted maximal effect; nearly all actives have a fitted effect of over 50% in size
# How it was run: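 Total intracellular ATP, measured with a luciferase-coupled reagent, indicates the number of viable HEK293 cells. Exposure to test chemicals lasts 18 h at 37 C in 1,536-well format at 2,000 cells/well.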
# [22] = qHTS to identify inhibitors of the type 1 interferon - major histocompatibility complex class I in skeletal muscle: primary screen against the NCATS Mechanism Interrogation Plate v5.0 (MIPE) Libary (AID 1347411); further: nearly all actives have a fitted effect of over 65% in size
# How it was run: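 Luminescence from HiBiT-tagged endogenous HLA-B*08:01 served as the MHC class I read-out. CRISPR-engineered C25cl48 human myoblasts received 4.0 ng/ml IFN-beta plus compound for 24 hrs, with an 11-point, 1:3 series topping at 46 uM final.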
# [23] = Primary qHTS for small molecule stabilizers of the endoplasmic reticulum resident proteome: Secreted ER Calcium Modulated Protein (SERCaMP) assay (AID 1508630)
# How it was run: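 GLuc-SERCaMP-expressing SH-SY5Y cells, pretreated 16 h with compound, are challenged with thapsigargin to empty ER calcium stores; after 4 h, coelenterazine is added directly to the medium and luminescence is imaged.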
# [24] = Primary qHTS for inhibitors of nuclear receptor binding SET domain protein 2 (NSD2) in an isogenic RCH-ACV NSD2 p.E1099K mutant (9B) (AID 1645876); further: nearly all actives have a fitted effect of over 70% in size
# [25] = Primary qHTS for inhibitors of nuclear receptor binding SET domain protein 2 (NSD2) in an RCH-ACV wild type WT cells (2C) (AID 1645877); further: nearly all actives have a fitted effect of over 70% in size
# [26] = target: Glutathione peroxidase 1 (Homo sapiens) (UniProt P07203); experiment: Primary qHTS Assay for Inhibitors of Recombinant Selenoprotein Glutathione Peroxidase 1 (GPX1) (AID 1845191); further: nearly all actives have a fitted effect of over 65% in size
# Sequence of Glutathione peroxidase 1 (Homo sapiens) (P07203 whole entry, looked up): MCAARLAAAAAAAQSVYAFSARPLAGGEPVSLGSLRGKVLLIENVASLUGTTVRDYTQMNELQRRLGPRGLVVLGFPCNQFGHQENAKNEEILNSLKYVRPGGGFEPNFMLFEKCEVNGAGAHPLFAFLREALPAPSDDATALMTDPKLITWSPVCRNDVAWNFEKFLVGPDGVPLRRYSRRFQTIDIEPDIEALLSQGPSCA
# How it was run: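 10 nM GPX1 + cpd, 30 min RT; start w/ 1 mM GSH, 0.5 mM cumene hydroperoxide, 0.5 mM NADPH, 100 nM GR, 0.01% BSA; buffer 50 mM Tris-HCl pH 7.5, 2 mM EDTA, 150 mM NaCl; Fl 340/450, 0 & 15 min.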
# [27] = target: Phospholipid hydroperoxide glutathione peroxidase GPX4 (Homo sapiens) (UniProt P36969); experiment: Primary qHTS Assay for Inhibitors of Recombinant Selenoprotein Glutathione Peroxidase 4 (GPX4) (AID 1845192); conditions: outcome: dose series up to 50 µM unless noted; further: series mostly up to about 50 µM; nearly all actives have a fitted effect of over 65% in size
# Sequence of Phospholipid hydroperoxide glutathione peroxidase GPX4 (Homo sapiens) (P36969 whole entry, looked up): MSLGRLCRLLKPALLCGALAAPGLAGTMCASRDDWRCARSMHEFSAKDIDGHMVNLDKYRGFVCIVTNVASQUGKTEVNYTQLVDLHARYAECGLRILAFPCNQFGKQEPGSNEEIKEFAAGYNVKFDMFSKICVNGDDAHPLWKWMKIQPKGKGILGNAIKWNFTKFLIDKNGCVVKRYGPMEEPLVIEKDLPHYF
# How it was run: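 NADPH consumption, followed by fluorescence at 340/450 nm between 0 and 15 min, reports GPX4 activity via coupled glutathione reductase (100 nM). Enzyme 200 nM was pre-exposed to compound 30 min; 0.5 mM cumene hydroperoxide and 1 mM GSH served as substrates.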
# [28] = qHTS drug screen for cell cycle checkpoint inhibitors in PARPi-resistant BRCA-mutant ovarian cancer cell lines. (AID 1963452; calls by dose curve); conditions: PEO1/OlaR viability, CellTiter-Glo luminescence, 96 h, stronger effect = lower value
# How it was run: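 PEO1, PEO4 and PEO1/OlaR ovarian cancer cells, 600 per well, exposed 96 h at 37C to a dilution series. Viability read by CellTiter-Glo luminescence, normalized to DMSO and empty wells; activity summarized as Z-AUC.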
# [29] = target: Nuclear receptor subfamily 1 group I member 2 (Rattus norvegicus) (UniProt Q9R1A7); experiment: qHTS assay for small molecule activators of the rat pregnane X receptor (rPXR) signaling pathway (AID 651751; call rule not given here); conditions: rPXR reporter cells, luciferase (One-Glo), 24 h
# Sequence of Nuclear receptor subfamily 1 group I member 2 (Rattus norvegicus) (Q9R1A7 whole entry, looked up): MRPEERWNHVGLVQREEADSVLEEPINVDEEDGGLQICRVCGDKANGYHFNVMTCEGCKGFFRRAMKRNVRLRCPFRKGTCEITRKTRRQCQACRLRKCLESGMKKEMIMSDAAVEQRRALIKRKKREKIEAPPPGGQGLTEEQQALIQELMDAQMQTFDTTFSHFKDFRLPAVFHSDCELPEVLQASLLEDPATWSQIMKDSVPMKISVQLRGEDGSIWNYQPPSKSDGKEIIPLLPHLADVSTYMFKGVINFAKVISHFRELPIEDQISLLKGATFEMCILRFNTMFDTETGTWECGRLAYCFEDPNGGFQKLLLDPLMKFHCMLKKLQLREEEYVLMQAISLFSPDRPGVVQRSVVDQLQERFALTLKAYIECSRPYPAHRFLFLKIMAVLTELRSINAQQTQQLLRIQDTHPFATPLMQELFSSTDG
compound,measurement,setting,value
O=C(O)c1cc(NCc2cc(O)ccc2O)ccc1O,"parasite growth, % of DMSO control",[1],85.7%
same,"parasite growth remaining, % of DMSO control (lower = more inhibition)",[2],96.7%
same,"parasite growth, % of control (lower = inhibition)",[3],67.1%
same,"growth, % of control",[4],68.7%
same,Potency,[5],inactive
same,Potency,[6],inactive
same,Potency,[7],22.4 µM (active)
same,Potency,[8],inactive
same,Potency,[9],inactive
same,Potency,[10],inactive
c1ccc(COCCCc2cnc[nH]2)cc1,Potency,[11],inactive
CC(C)c1cc(/C=C(\C#N)C(=O)NCCCc2ccccc2)cc(C(C)C)c1O,Potency,[11],inactive
Cn1cnnc1Sc1c([N+](=O)[O-])ncn1C,Potency,[11],inactive
CC(=Nc1ccccc1N)c1c(C)cc(=O)n(O)c1O,Potency,[11],inactive
O=C(O)C1CC(CCCP(=O)(O)O)CCN1 (centres undefined),Potency,[11],inactive
CC(C)CC(NC(=O)NC(CCC(=O)O)C(=O)O)C(=O)O (centres undefined),Potency,[11],inactive
CC#CC(=O)Nc1cc2c(Nc3ccc(F)c(Cl)c3)ncnc2cn1,Potency,[11],inactive
CCCCC/C=C\C[C@@H](O)/C=C/C=C/C=C\[C@@H](O)CCCC(=O)O,"activity change, negative = inhibition",[11],25.7% [at 0.59 µM] (inactive)
CCCCC[C@H](O)/C=C/[C@@H]1[C@H]2C/C(=C/CCCC(=O)O)C[C@H]2C[C@H]1O,Potency,[11],inactive
NC(C(=O)O)c1ccc(P(=O)(O)O)cc1 (centres undefined),Potency,[11],inactive
COc1ccccc1N1CCN(CC2CN3C(=O)N(C)c4ccccc4C3=N2)CC1 (centres undefined),Potency,[11],inactive
O=c1[nH]cnc2c1ncn2C1O[C@H](CO)[C@@H](O)[C@H]1O (some centres undefined),Potency,[11],inactive
COCCNC(=O)COc1ccc(OCCNC[C@H](O)COc2ccccc2)cc1,Potency,[11],inactive
C[C@H](N)CCP(=O)(O)O,Potency,[11],inactive
CCn1c(=O)n(C2=C(CO)CN(CC3CCCCCCC3)CC2)c2ccccc21,Potency,[11],inactive
O=C(O)c1cc(N(Cc2ccccc2O)Cc2cc(O)ccc2O)ccc1O,Potency,[11],inactive
CC[C@@H](C)[C@H](NS(=O)(=O)c1cccc2ccccc12)C(=O)N[C@H](C=O)Cc1c[nH]c2ccccc12,Potency,[11],inactive
CCCCn1c(=O)c2[nH]c(C34CC5CC(CC3C5)C4)nc2n(CCCO)c1=O,Potency,[11],inactive
Clc1ccc(-c2nc3sccn3c2/C=N/OCc2ccc(Cl)c(Cl)c2)cc1,Potency,[12],20 µM [inhibitor] (active)
same,outcome,[13],inactive
same,activation,[14],-9.11% (inactive)
same,activation,[15],2.87% (inactive)
same,outcome,[16],inactive
same,outcome,[17],inactive
same,outcome,[18],inactive
same,Potency,[19],24.3 µM (active)
same,activation,[20],3.66% (inactive)
same,Potency,[21],50.1 µM (active)
same,Potency,[11],inactive
same,Potency,[22],inactive
same,Potency,[23],inactive
same,Potency,[24],inactive
same,Potency,[25],inactive
same,Potency,[26],inactive
same,Potency,[27],inactive
same,Z-AUC,[28],1.14 (inactive)
same,Z-AUC,[28]; measured here: PEO1 parental Z-AUC,1.09
same,Z-AUC,[28]; measured here: PEO4 Z-AUC,1.23
same,max response,[29],6.54% (inactive)
